# In the supplement of paper PMC8728848:
# The full list was thinned out, with the strongest signals kept by preference.
# B1: LecB PA14 (Pseudomonas aeruginosa) (protein)
# chain: MATQGVFTLPANTQFGVTAFANSAGTQTVNVQVNNETVATFTGQSTNNAIIGSKVLNSGGGGKVQILVSVNGRSSDLVSAQVILANELNFALVGSEDSTDNDYNDAVVVINWPLG
# What was measured:
# Assay in all cases: glycan array binding signal (z-score within array); higher = stronger binding
# Settings in all cases: glycan notation: IUPAC condensed, linker removed
# GlcA(b1-3)Gal = target: GlcA(b1-3)Gal
# Summary of the method: (§1)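 The Consortium for Functional Glycomics database supplied 3228 glycan arrays, of which those lacking an available protein sequence were dropped. The binding signal, a within-array Z-score, was averaged across arrays of the same protein sequence and across linkers. Negative scores can be read as non-binding.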
# [1] = target: GlcNAc(a1-4)Gal(b1-4)GlcNAc(b1-3)Gal(b1-4)Glc
# Summary of the method: as §1
# [2] = target: GlcNAc(b1-2)Man(a1-3)[GlcNAc(b1-4)][GlcNAc(b1-2)Man(a1-6)]Man(b1-4)GlcNAc(b1-4)GlcNAc
# Summary of the method: as §1
# [3] = target: GlcNAc(b1-2)[GlcNAc(b1-6)]Man(a1-6)[GlcNAc(b1-2)Man(a1-3)]Man(b1-4)GlcNAc(b1-4)[Fuc(a1-6)]GlcNAc
# Summary of the method: as §1
# [4] = target: GlcNAc(b1-3)Gal(b1-4)GlcNAc(b1-3)Gal(b1-4)GlcNAc(b1-2)Man(a1-3)[GlcNAc(b1-3)Gal(b1-4)GlcNAc(b1-3)Gal(b1-4)GlcNAc(b1-2)Man(a1-6)]Man(b1-4)GlcNAc(b1-4)GlcNAc
# Summary of the method: as §1
# GlcNAc(b1-3)Man = target: GlcNAc(b1-3)Man
# Summary of the method: as §1
# Kdn(a2-3)Gal(b1-4)GlcNAc = target: Kdn(a2-3)Gal(b1-4)GlcNAc
# Summary of the method: as §1
# [5] = target: Man(a1-2)Man(a1-3)[Man(a1-2)Man(a1-6)]Man(a1-6)[Man(a1-2)Man(a1-2)Man(a1-3)]Man
# Summary of the method: as §1
# [6] = target: Neu5Ac(a2-3)Gal(b1-3)GalNAc
# Summary of the method: as §1
# [7] = target: Neu5Ac(a2-3)Gal(b1-3)[Fuc(a1-4)]GlcNAc(b1-3)Gal(b1-3)[Fuc(a1-4)]GlcNAc
# Summary of the method: as §1
# [8] = target: Neu5Ac(a2-3)Gal(b1-3)[Neu5Ac(a2-6)]GalNAc
# Summary of the method: as §1
# [9] = target: Neu5Ac(a2-3)Gal(b1-4)GlcNAc(b1-3)Gal(b1-4)GlcNAc(b1-3)[Neu5Ac(a2-3)Gal(b1-4)GlcNAc(b1-3)Gal(b1-4)GlcNAc(b1-6)]GalNAc
# Summary of the method: as §1
# [10] = target: Neu5Ac(a2-3)Gal(b1-4)GlcNAc(b1-3)[Neu5Ac(a2-3)Gal(b1-4)GlcNAc(b1-6)]GalNAc
# Summary of the method: as §1
# [11] = target: Neu5Ac(a2-3)Gal(b1-4)[Fuc(a1-3)]GlcNAc(b1-6)[Neu5Ac(a2-3)Gal(b1-3)]GalNAc
# Summary of the method: as §1
# [12] = target: Neu5Ac(a2-3)Gal(b1-4)[Fuc(a1-3)]GlcNAc6S
# Summary of the method: as §1
# [13] = target: Neu5Ac(a2-3)GalNAc(b1-4)GlcNAc
# Summary of the method: as §1
# [14] = target: Neu5Ac(a2-6)Gal(b1-4)GlcNAc
# Summary of the method: as §1
# [15] = target: Neu5Ac(a2-6)Gal(b1-4)GlcNAc(b1-2)Man(a1-3)[Neu5Ac(a2-3)Gal(b1-4)GlcNAc(b1-2)Man(a1-6)]Man(b1-4)GlcNAc(b1-4)GlcNAc
# Summary of the method: as §1
binder,measurement,setting,value
B1,glycan array binding signal (z-score),GlcA(b1-3)Gal,0.136
same,glycan array binding signal (z-score),[1],-0.506
same,glycan array binding signal (z-score),[2],-0.629
same,glycan array binding signal (z-score),[3],-0.125
same,glycan array binding signal (z-score),[4],0.43
same,glycan array binding signal (z-score),GlcNAc(b1-3)Man,-0.123
same,glycan array binding signal (z-score),Kdn(a2-3)Gal(b1-4)GlcNAc,-0.618
same,glycan array binding signal (z-score),[5],5.22
same,glycan array binding signal (z-score),[6],-0.314
same,glycan array binding signal (z-score),[7],3.3
same,glycan array binding signal (z-score),[8],-0.618
same,glycan array binding signal (z-score),[9],-0.427
same,glycan array binding signal (z-score),[10],-0.521
same,glycan array binding signal (z-score),[11],-0.054
same,glycan array binding signal (z-score),[12],0.335
same,glycan array binding signal (z-score),[13],-0.298
same,glycan array binding signal (z-score),[14],-0.39
same,glycan array binding signal (z-score),[15],-0.741
